Only some compounds are listed: those with a hit (about 4.1% of all), similar ones and a draw of the others.
MazF activator – increases E. coli MazEF RNase cleavage of RNA; P0AE70; FAM/BHQ RNA-DNA oligo cleavage fluorescence, 5 h; 0.32% of 350,000 active; activation, % at 20 µM; in the data active = activation above about 50%
BoNT F protease – BoNT F light chain protease inhibition. Multiplex microsphere protease cleavage assay, flow cytometry. inhibition, % at 10 µM. 0.22% of 360,000 active; in the data active = inhibition above about 35%, passing the limit was not always enough; inconclusive = no clear call, values can overlap the other calls
BoNT A protease – blocks Botulinum neurotoxin A light chain protease | multiplex microsphere protease substrate cleavage, flow cytometry | inhibition, % at 10 µM | 0.17% of 360,000 active | AID 588499
DUSP3 inh – blocks human VHR1 dual specificity phosphatase | P51452 | recombinant VHR phosphatase, pNPP absorbance | AID 1654 | 0.52% of 290,000 active | inhibition, % at 13.3 µM; in the data active = inhibition above about 50%
Bead autofluor – flagged as autofluorescent in microsphere protease counterscreen; compound autofluorescence counterscreen, microsphere flow cytometry; stronger effect = higher value; fluorescence intensity (test concentration not listed); 3.1% of 360,000 active; AID 624483; in the data active = fluorescence intensity above about 16000; inconclusive = no clear call, values can overlap the other calls
Anthrax LF inh2 – anthrax lethal factor protease inhibition; multiplex microsphere protease cleavage assay, LF; inhibition, % at 10 µM; 0.12% of 360,000 active; AID 588501
Target sequence (P15917 whole entry, looked up): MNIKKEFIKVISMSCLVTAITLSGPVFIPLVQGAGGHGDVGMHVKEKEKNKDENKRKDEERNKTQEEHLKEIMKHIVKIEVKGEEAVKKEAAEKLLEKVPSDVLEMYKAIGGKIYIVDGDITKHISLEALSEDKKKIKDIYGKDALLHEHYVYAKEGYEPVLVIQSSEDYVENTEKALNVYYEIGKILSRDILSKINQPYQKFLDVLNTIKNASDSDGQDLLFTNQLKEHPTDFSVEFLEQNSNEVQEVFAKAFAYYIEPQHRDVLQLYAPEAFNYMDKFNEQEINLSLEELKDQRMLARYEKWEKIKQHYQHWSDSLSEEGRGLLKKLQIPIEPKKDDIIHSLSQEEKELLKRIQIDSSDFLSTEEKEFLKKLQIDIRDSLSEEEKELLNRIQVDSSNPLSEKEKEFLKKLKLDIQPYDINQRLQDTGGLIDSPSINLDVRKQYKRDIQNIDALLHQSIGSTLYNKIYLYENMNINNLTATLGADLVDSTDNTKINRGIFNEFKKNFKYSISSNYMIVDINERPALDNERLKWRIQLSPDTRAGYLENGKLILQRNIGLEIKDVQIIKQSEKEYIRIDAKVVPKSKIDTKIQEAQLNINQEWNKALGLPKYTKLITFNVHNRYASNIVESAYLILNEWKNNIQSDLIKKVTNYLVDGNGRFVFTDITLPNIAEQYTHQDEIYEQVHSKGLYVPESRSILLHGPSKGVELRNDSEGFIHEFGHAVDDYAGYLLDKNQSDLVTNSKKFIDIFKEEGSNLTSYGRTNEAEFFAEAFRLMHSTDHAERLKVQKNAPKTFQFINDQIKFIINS
Numbers stand for hits; – = inactive; ? = inconclusive; · = no result given. Rule as the data show it, unless noted: active = inhibition above about 30%; inconclusive = no clear call, values can overlap the other calls; inactive = below that.

SMILES | MazF activator | BoNT F protease | BoNT A protease | DUSP3 inh | Bead autofluor | Anthrax LF inh2
CC1CCN(C(=O)Cn2c3ccc(F)cc3c3nc4n(c(=O)c32)CCCS4)CC1 | – | – | – | – | – | –
CC1(C)CC(=O)C=C(Nc2ccccn2)C1 | – | – | ? | – | 21302 | –
Cc1ccc(N2CC(C(=O)Nc3ccc(N(C)C)cc3)CC2=O)cc1C (stereo not drawn) | – | – | – | · | 19991 | –
O=S(=O)(O)c1ccc2c(c1)C(C(Cl)(Cl)Cl)OC(C(Cl)(Cl)Cl)O2 (stereo not drawn) | – | – | – | · | – | –
Cn1c(=O)c2cc(S(=O)(=O)NCCC(=O)NCCc3ccc(Cl)cc3)ccc2n(C)c1=O | – | – | – | – | 17176 | –
Cc1ccc(Cn2c(=S)[nH]c3ccc(N4CCOCC4)cc3c2=O)o1 | – | – | – | – | – | –
COc1ccccc1C(=O)N1CCN(C(=O)c2oc3c(C)c(C)ccc3c2C)CC1 | – | – | – | · | – | –
CCOC(=O)c1ccc(NC(=O)CSC2=NN3CCCC(=O)N=C3S2)cc1 | – | – | – | – | – | –
CCOC(=O)CN1C(=O)C(C)(C)Oc2ccc(C(=O)Nc3ccccc3OC)cc21 | – | – | – | – | 20848 | –
O=C(CSc1nc2ccc([N+](=O)[O-])cc2[nH]1)NC1CCCCC1 | – | – | ? | – | 20507 | –
Cc1nc2c(C(=O)NCCC3=CCCCC3)c[nH]n2c(=O)c1Cl | – | – | – | – | 23190 | –
CCCOc1ccc(N2C(=O)CC(N(C(=O)c3ccco3)c3ccc(OCCC)cc3)C2=O)cc1 (stereo not drawn) | – | – | ? | – | 16880 | –
O=c1[nH]c2ccccc2n1CCCSCCCn1c(=O)[nH]c2ccccc21 | – | – | ? | – | 19717 | –
COCC(=O)NC1CC(C)(C)Cc2c1cnn2-c1ccc(F)cc1 (stereo not drawn) | – | ? | ? | – | – | –
COc1cccc(-c2nnc(SCCC(=O)O)n2C)c1 | – | – | – | – | 23530 | –
CCOC(=O)c1[nH]c(C)c(/C(O)=C2\C(=O)C(=O)N(CCN(C)C)C2c2ccc(C)o2)c1C (stereo not drawn) | – | – | – | – | 21142 | –
CCCCN(C(=O)CCNC(=O)NC12CC3CC(CC(C3)C1)C2)c1c(N)n(CCC)c(=O)[nH]c1=O | – | – | – | · | – | –
N#CC1=C(N)C2=C(N3CCCCC3)CCCC2C1(C#N)C#N (stereo not drawn) | – | – | – | – | – | –
Cc1ccc(-c2cc(C(F)(F)F)nc(SCC(=O)c3cccc([N+](=O)[O-])c3)n2)cc1 | – | – | – | – | – | –
Clc1ccccc1OCCCCN1CCCCC1 | – | – | – | – | – | –
COCCCn1c(=O)/c(=C\c2ccccc2OC(F)F)s/c1=C(/C#N)C(=O)NC(C)C | 303 | – | – | – | – | –
CCN1C(=O)S/C(=C\c2ccc(N3CCOCC3)cc2C)C1=O | – | – | – | – | – | –
Cc1ccc(-n2ncc3c(NCc4ccccc4)ncnc32)cc1 | – | – | – | – | – | –
CCCCNC(=O)C1c2ccccc2OCC(=O)N1C1CC1 (stereo not drawn) | · | – | – | · | – | –
CCOc1cc(/C=C2/SC(=S)NC2=O)ccc1OC(=O)c1ccco1 | – | – | – | – | – | –
SMILES | MazF activator | BoNT F protease | BoNT A protease | DUSP3 inh | Bead autofluor | Anthrax LF inh2
O=C(CNS(=O)(=O)c1ccccc1)Nc1ccc(C(F)(F)F)cc1 | – | – | – | – | – | –
COc1cccc(/C=N/n2c(=S)n(C)c3cc(C)c(C)cc32)c1OC | – | – | ? | – | 22389 | –
CCOc1ccc(NC(=O)CCn2ccnc2)cc1 | – | – | – | – | – | –
COc1ccc(CCN2CC(C(=O)NCCCc3ccncc3)CCC2=O)cc1 (stereo not drawn) | – | – | – | · | – | –
COc1ccc(CCNC(=O)COC(=O)C2CC2C)cc1OC (stereo not drawn) | – | – | – | · | – | –
CC1=NN(c2ccccc2)C(=O)/C1=C\N1CC(C)OC(C)C1 (stereo not drawn) | – | – | – | – | 16159 | –
CN(C)CCO/N=C(\c1ccc(Br)cc1)c1cccnc1 | – | ? | – | · | 21777 | –
CC1(C(=O)NS(=O)(=O)c2cccc(OC(F)F)c2)CCN1C(=O)Cc1ccsc1 (stereo not drawn) | · | – | – | · | – | –
O=C1/C(=C/c2ccc3c(c2)OCO3)SC(=S)N1CCC(=O)N(CCO)c1ccccc1 | 77.4 | – | – | · | – | –
Cc1ccc(O)c(Nc2c3ccccc3nc3ccccc23)c1 | – | – | – | 52 | – | –
Cc1c2cnccc2c(C)c2c1oc1ccccc12 | – | – | – | · | – | –
COc1ccc2c(c1)c1nc3ccccc3nc1n2CCn1c(=O)oc2ccccc21 | – | – | – | – | 16506 | –
CCOCCCN(C)C1CCN(S(=O)(=O)c2csc(C(N)=O)c2)CC1 | – | – | – | – | – | –
COc1ccccc1N1CCN(C2CCCN(C(=O)c3cccc(-c4ccco4)c3)C2)CC1 (stereo not drawn) | – | – | – | – | – | –
CC(C)(C)OC(=O)N1CCN(C(c2ccnc3ccccc23)c2nnnn2-c2ccc3c(c2)OCCO3)CC1 (stereo not drawn) | · | – | – | · | – | –
CCOc1ncnc2c1sc1nc(C)cc(C)c12 | – | – | – | – | – | –
C/C(Cn1cnc([N+](=O)[O-])n1)=N\NC(=O)c1cccc(F)c1 | – | 36 | – | – | – | –
Cc1nnc(SCC(=O)N2CCOCC2)s1 | – | – | ? | – | 19625 | –
Cc1cc(Br)ccc1N1C(=O)CC(=O)NC1=O | – | – | – | – | 20409 | –
Cc1cc(C(=O)N2CCN(c3ccccc3)CC2)c(C)o1 | – | – | – | – | 17012 | –
C=CCn1c(C)cc(C(=O)CN2NS(=O)(=O)c3ccccc3C2=O)c1C | 57 | – | – | – | – | –
Cc1ccc(NC(=O)Cn2c([N+](=O)[O-])cnc2C)cc1 | – | – | – | – | – | –
Cc1cccc(NC(=S)NNC(=O)c2csc3c2CCCC3)c1 | – | – | – | – | 16967 | –
O=c1[nH]ncc(N/N=C\c2cccnc2)c1Cl | – | · | · | – | · | ·
COc1cccc(CNC(=O)c2c[nH]n3c(=O)c(Cl)c(C)nc23)c1 | – | – | – | – | – | –
SMILES | MazF activator | BoNT F protease | BoNT A protease | DUSP3 inh | Bead autofluor | Anthrax LF inh2
COc1cccc(C(=O)N2CCCN(C)CC2)c1OC | – | 37 | – | – | – | –
CC(C)(C)NC(=O)c1ccc2c(c1)N(CC(=O)N1CCN(c3ccc(F)cc3)CC1)C(=O)C(C)(C)O2 | – | – | – | – | 16213 | –
COC(=O)CSc1nnc(-c2ccc(S(=O)(=O)NCc3ccccc3Cl)cc2)o1 | – | – | – | – | 21867 | –
CC(C)(C)NC(=O)NC(=O)CSc1ncc(C(F)(F)F)cc1Cl | – | – | – | – | – | –
Cc1cccc(NC(=O)[C@@H]2CCCN2C(=O)OC(C)(C)C)c1C | – | – | – | – | – | –
COc1ccc(CCn2c(=O)[nH]c3cc(C(=O)N4CCN(c5ccccn5)CC4)ccc3c2=O)cc1OC | – | – | – | – | – | –
O=C(NCCO)/C(=C/c1ccc(Br)cc1)NC(=O)c1cccs1 | – | – | – | – | 23982 | –
Nc1ccn([C@@H]2O[C@H](C(=O)N(CCC3=CCCCC3)CC3CC3)[C@@H](O)[C@H]2O)c(=O)n1 | · | – | – | · | – | –
COc1cc2nc(N3CCN(c4cc(C)ccc4C)CC3)nc(N)c2cc1OC | – | – | – | – | – | –
CCn1ncc(C2=NOC(C(=O)N3CCC(C(N)=O)CC3)C2)c1C (stereo not drawn) | – | – | ? | – | 21518 | –
CCOc1ccc(NC(=O)Nc2cc(C(C)C)c(O)cc2C)cc1 | – | – | – | – | – | –
